TDP1 cell noCPT = qHTS for Inhibitors of human tyrosyl-DNA phosphodiesterase 1 (TDP1): qHTS in cells in absence of CPT; DT40 Tdp1-/- hTDP1 cells, no CPT, ATP luminescence, 48 h; Potency, µM (titrated, usually from 46.2 µM), for the others: top-dose activity change, negative = growth inhibition, actives largely listed as inhibitors; 15% of 420,000 active; AID 686978, 2013; further: nearly all actives have a fitted effect of over 55% in size
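DT40 Tdp1-/-;hTDP1 cells, no CPT (DMSO vehicle only), 400 cells/well; compounds pin-transferred; ≥48 hr, 37 °C; CellTiter-Glo 30 min RT dark, luminescence read.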
TDP1 block = qHTS Assay for Inhibitors of Tyrosyl-DNA Phosphodiesterase (TDP1) | Tyrosyl-DNA phosphodiesterase 1 (Homo sapiens), Q9NUW8 | recombinant TDP1, AlphaScreen DNA substrate cleavage | Potency, µM (highest dose often 130 µM), for inactives: at the top dose activity change, negative = inhibition, most hits filed as inhibitors | 0.28% of 350,000 active | AID 485290, 2010; further: nearly all actives have a fitted effect of over 40% in size
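Here, a 5' biotin and 3' phosphotyrosine-FITC DNA oligonucleotide reports Tdp1 activity: intact substrate bridges AlphaScreen beads, while cleavage leaves a 3' phosphate and drops signal. All incubations at room temperature.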
TDP1 cell CPT = qHTS for Inhibitors of human tyrosyl-DNA phosphodiesterase 1 (TDP1): qHTS in cells in presence of CPT. chicken DT40 Tdp1-/-;hTDP1 cells + 20 nM CPT, ATP luminescence, 48 h. Potency, µM (top dose mostly 46.2 µM), without a hit: at the top dose activity change, negative = growth inhibition, hits mostly inhibitors. 12% of 420,000 active; further: nearly all actives have a fitted effect of over 55% in size
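Cell growth measured by CellTiter-Glo luminescence after a minimum 48 h, 37 C compound exposure with 20 nM CPT in Tdp1-knockout DT40 cells stably expressing hTDP1, seeded 400/well; qHTS titration format.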
Gal4-VP16 FLuc = VP16 counterscreen qHTS for inhibitors of ROR gamma transcriptional activity. Potency, µM (highest dose often 53.6 µM), inactives show at the highest dose activity, negative = inhibition, hits mostly inhibitors. Drosophila S2 Gal4-VP16 UAS-luciferase, luminescence, 20 h. 3.5% of 310,000 active. AID 2546, 2010;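 further: Gal4-VP16 expression switched on by copper sulfate through the metallothionein promoter; nearly all actives have a fitted effect of over 50% in size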
RORgamma inh = qHTS for inhibitors of ROR gamma transcriptional activity. Potency, µM (top dose mostly 53.6 µM), for inactives: top-dose activity change, negative = inhibition, usual class: inhibitors. AID 2551, 2010. Nuclear receptor ROR-gamma (Mus musculus), P51450. 5.4% of 310,000 active. Drosophila S2 Gal4-RORgamma UAS-luciferase reporter, 20 h; further: nearly all actives have a fitted effect of over 60% in size
Target sequence (P51450 whole entry, looked up, the tested form may be a part): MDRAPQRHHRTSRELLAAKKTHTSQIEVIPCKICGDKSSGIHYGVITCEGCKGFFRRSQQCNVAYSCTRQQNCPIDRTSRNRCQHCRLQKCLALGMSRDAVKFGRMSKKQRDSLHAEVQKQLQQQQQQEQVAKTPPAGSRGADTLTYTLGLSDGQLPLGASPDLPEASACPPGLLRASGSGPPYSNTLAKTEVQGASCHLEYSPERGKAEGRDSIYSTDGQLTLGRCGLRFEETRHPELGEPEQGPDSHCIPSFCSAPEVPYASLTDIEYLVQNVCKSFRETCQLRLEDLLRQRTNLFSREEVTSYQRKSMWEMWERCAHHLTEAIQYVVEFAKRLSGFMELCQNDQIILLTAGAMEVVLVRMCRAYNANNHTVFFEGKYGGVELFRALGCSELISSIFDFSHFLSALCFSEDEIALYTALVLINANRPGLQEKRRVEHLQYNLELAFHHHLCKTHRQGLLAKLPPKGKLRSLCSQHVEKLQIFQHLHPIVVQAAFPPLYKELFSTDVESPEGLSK
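Luminescence from a UAS-regulated Photinus luciferase reporter in stably transfected Drosophila Schneider cells is measured; decreased signal marks ROR gamma inhibition. Fusion expression is induced by 700 uM copper sulfate for 20 hr.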
The depositor's hits bear a star; ? = inconclusive; / = not tested or not shown; ! = repeats disagree; [ ] = another dose, or the depositor's remark. Compounds with a hit are over-represented: about 19% of the library has one in this group of screens. The call rests on the fitted dose curve; in most records, active means well fitted curve in the direction sought with a large enough effect; inconclusive means small, poorly fitted or top-dose-only effect, or another doubt; inactive means no such curve, though single readings can be large; an effect the other way counts as inactive or inconclusive. On the % scale 0 is the no-effect control and ±100 the full control effect; potency means the concentration at half of the fitted maximal effect.

SMILES	TDP1 cell noCPT	TDP1 block	TDP1 cell CPT	Gal4-VP16 FLuc	RORgamma inh
CCCc1c(-c2ccccc2F)ncn1CCc1ccccc1OC	2.6µM*	/	3.7µM*	/	/
O=C(CCC(=O)N1CC2C[C@@H](C1)Cn1c2cccc1=O)NCCc1ccccc1	5%	/	6%	-3%	-10%
C#C[C@]1(O)CC[C@H]2[C@@H]3CCC4=CC(=O)CCC4=C3C=C[C@@]21CC	9.4µM*	/	13µM*	-9%	28%
O=c1[nH]c2ccccc2c(=O)n1-c1cccc(Cl)c1	-3%	-2%	-24%	-2%	-2%
O=C1NC(=O)C(=Cc2cc3c(cc2[N+](=O)[O-])OCO3)C(=O)N1	?	-2%	-3%	-11%	12%
COC(=O)C1=C(c2ccc(OC(F)(F)F)cc2)C[C@@H]2CC[C@H]1N2C(=O)N1CCCC1	1.8µM*	1%	1.8µM*	/	/
CC(C)C(NC(=O)C(C(C)C)N(C)C)C(=O)N(C)C(C(=O)N1CCCC1C(=O)N1CCCC1C(=O)NCc1ccccc1)C(C)C (centres undefined)	0.052µM*	/	0.033µM*	/	/
O=C(NCCc1ccc(Cl)cc1)C(=O)NCC(c1cccs1)S(=O)(=O)c1cccs1 (centres undefined)	13µM*	10%	?	/	/
CCCCCCOc1ccc(CN2CCN(C)CC2)cc1	18µM*	4%	18µM*	-17%	-27%
COC(=O)c1sc(NC(=O)/C=C/c2ccc(OC)c(OC)c2)c(C(=O)OC)c1C	?	0%	-9%	/	/
Cn1cc(C(=O)C(=O)N[C@H]2CN3CCC2CC3)c2ccccc21	?	7%	-10%	-2%	3%
COc1ccc(C2(C#N)CCN(C)CC2)cc1	-10%	5%	-28%	-2%	-10%
COC(=O)C1=C(c2ccc(OC(F)(F)F)cc2)C[C@@H]2CC[C@H]1N2C(=O)N1CCOCC1	1.8µM*	0%	2.6µM*	/	/
COC(=O)C1=C(c2ccc(OCc3ccccc3)cc2)C[C@@H]2CC[C@H]1N2C(=O)NCc1ccc(OC)c(OC)c1	23µM*	2%	18µM*	/	/
COc1ccc(-c2cc(C(=O)N3CCN(c4ccccc4OC)CC3)c3cc(C(C)C)ccc3n2)cc1	21µM*	3%	23µM*	/	/
CCOC(=O)c1ccc(NC(=O)C2C3C=CC(O3)C2C(=O)O)cc1 (centres undefined)	/	-1%	/	1%	9%
N=c1n(CCO)c2ccccc2n1Cc1ccccc1	?	0%	-27%	-9%	-7%
CN1CCC2(CC1)CC(NC=O)c1ccccc1O2 (centres undefined)	0%	3%	11%	-17%	13%
FC(F)(F)c1ccc2c(c1)N(CCCN1CCN(CCCl)CC1)c1ccccc1S2	8.2µM*	9%	8.2µM*	-8%	-25%
CC(=O)O[C@H]1CC[C@]2(C=O)C3CC[C@]4(C)[C@@H](C5=CC(=O)OC5)CC[C@]4(O)C3CC[C@]2(O)C1 (some centres undefined)	/	10%	/	5%	-5%
C=CCn1c(O)c(C=NC2CCN(Cc3ccccc3)CC2)c(=O)[nH]c1=O	-20%	/	-7%	2%	0%
COCc1cc(C)c(C#N)c(=S)[nH]1	0.82µM*	3%	1.2µM*	?	4µM*
Fc1ccccc1N1CCN(Cc2ccc3c(c2)OCO3)CC1	-13%	-4%	-15%	-8%	12%
COc1ccc(-c2ccc3c(c2)CN(CC(C)C)Cc2cnnn2-3)cc1	?	/	16µM*	/	/
O=C1NCN(c2ccccc2)C12CCN(C(c1cccs1)c1nnnn1-c1ccc3c(c1)OCCO3)CC2 (centres undefined)	16µM*	/	18µM*	/	/
SMILES	TDP1 cell noCPT	TDP1 block	TDP1 cell CPT	Gal4-VP16 FLuc	RORgamma inh
CC1OC(OC2C=C3CCC4C(CCC5(C)C(c6ccc(=O)oc6)CCC45O)C3(C)CC2)C(O)C(OC2OC(CO)C(O)C(O)C2O)C1O (centres undefined)	0.18µM*	/	0.16µM*	/	/
N#CC1c2ccccc2-n2nncc2CN1C(=O)CCc1ccccc1 (centres undefined)	10µM*	/	15µM*	/	/
CC(=O)c1c(O)cc2c3c1OC(C)(C)C1CCC(C)(CC31)O2 (centres undefined)	13µM*	/	21µM*	/	/
COC(=O)C1=C(c2ccccc2)C[C@@H]2CC[C@H]1N2C(=O)NCc1ccccc1	-25%	/	0%	/	/
O=c1[nH]c(=S)[nH]c(O)c1N=Nc1ccc(-c2ccccc2)cc1[N+](=O)[O-]	/	5%	/	18µM*	?
O=[N+]([O-])c1ccc(N2CCCNCC2)c2ncccc12	?	2%	?	-2%	12%
CCCCCn1c(=O)c(C(=O)Nc2ccccc2)c(O)c2ccccc21	5.2µM*	/	4.1µM*	1%	-20%
O=C(Oc1ccccc1)N1CCC2(CC1)CN(C(c1ccccc1)c1ccccc1)C2	?	/	-12%	1%	15%
CCCCOP(=O)(OCCCC)C(O)c1ccc(Br)cc1 (centres undefined)	18µM*	6%	23µM*	-9%	-9%
COc1cc2c3cc1Oc1cc(ccc1O)C[C@@H]1c4c(cc(OC)c(O)c4Oc4ccc(cc4)C[C@H]3N(C)CC2)CCN1C	4.6µM*	6%	4.1µM*	?	-33%
CN1CCCN(C(=O)COc2ccccc2)CC1	9%	/	-6%	0%	1%
COC(=O)c1ccc(N2C(=O)CC(N3CCC(O)(c4ccc(Br)cc4)CC3)C2=O)cc1 (centres undefined)	-16%	3%	?	?	?
CC(C)(O)C1C2OC(=O)C1[C@]1(O)CC3O[C@@]34C(=O)OC2[C@@]14C (some centres undefined)	15%	10%[56.1 µM]	9%	-2%	20%
O=C(COc1ccccc1Cl)N1CCN(CCc2ccccn2)CC1	-5%	4%	-1%	/	/
CC/C(=C\C=C\[C@@H]1C=C[C@@H]2CCC[C@H]2[C@@H]1C(=O)c1ccc[nH]1)[C@@H]1O[C@@H]([C@@H](C)C(=O)O)CC[C@@H]1C	5.8µM*	2%	7.3µM*	10µM*	?
COc1ccccc1C(=O)Nc1ccc2nc(SCC(=O)N(C)c3ccccc3)sc2c1	12µM*	4%	18µM*	/	/

Assay outcomes as filed in PubChem.
